Compounds without any hit were thinned out: in the full panel of roughly 83,000, 20% have a hit.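 A percent growth of 40 corresponds to 60% growth inhibition; 0 means no net growth; -100 means all cells died. Active threshold: below 10.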 Values without a mark were called inactive. Activity calls are given as the source filed them.
Assays:
Assay in all cases: NCI-60 one-dose screen, 48 h (100 = growth as untreated, 0 = no growth, -100 = all killed)
Conditions in all cases: 10 µM unless noted
T-47D breast = system: T-47D breast
BT-549 breast = system: BT-549 breast
MDA-MB-435 melanoma = system: MDA-MB-435 melanoma
SW-620 colon = system: SW-620 colon
MCF7 breast = system: MCF7 breast
HCT-116 colon = system: HCT-116 colon
HCC-2998 colon = system: HCC-2998 colon
KM12 colon = system: KM12 colon

SMILES | growth (T-47D breast) | growth (BT-549 breast) | growth (MDA-MB-435 melanoma) | growth (SW-620 colon) | growth (MCF7 breast) | growth (HCT-116 colon) | growth (HCC-2998 colon) | growth (KM12 colon)
CC(=O)N(C(C)=O)c1ccc(C)cc1 | 102% | 101% | 111% | 102% | 87.6% | 117% | 98.2% | 103%
CCOC(=O)c1ccc(NC(C)=O)o1 | 93.5% | 104% | 103% | 78.7% | 96.9% | 101% | 115% | 102%
CC1=CC(=Nc2ccc(N(C)C)cc2)C=C(C)C1=O | 48.5% | 74.1% | 75.7% | 93.8% | 77% | 83.5% | 96.1% | 87.5%
COc1cc(C(=O)NC(=S)NCc2ccncc2)cc(OC)c1OC | 83.2% | 102% | 104% | 110% | 98.3% | 97.3% | 115% | 98%
COC(=O)C1(CC(C)=O)NC(=S)NC(=O)C1C#N (stereo not drawn) | 108% | 108% | 114% | 102% | 97.5% | 106% | 109% | 106%
NC(=O)c1cc2c3ccccc3ccn2c1-c1ccccc1 | 88.7% | 25.5% | -13.5% (active) | 33.7% | 10.3% | -32.6% (active) | -6.31% (active) | 4.03% (active)
CC(C)c1ncc([N+](=O)[O-])n1C | 101% | 103% | 136% | 98% | 97.2% | 107% | 105% | 111%
O=C(O)c1ccc(OCc2ccccc2)cc1 | 83.7% | 104% | 108% | 107% | 96.5% | 93% | 101% | 111%
Cc1ccc(S(=O)(=O)NC(=O)NCCSSCCNC(=O)NS(=O)(=O)c2ccc(C)cc2)cc1 | 105% | 125% | 101% | 98.3% | 103% | 113% | 108% | 113%
OCC1CCC(O)C(CO)N1 (stereo not drawn) | 111% | 100% | 102% | 101% | 92.6% | 102% | 115% | 103%
C#CC(O)c1ccccc1 (stereo not drawn) | 99.9% | 106% | 108% | 102% | 99.1% | 102% | 125% | 107%
Nc1ccn(C2OC(CO)C(O)C2F)c(=O)n1 (stereo not drawn) | 94.1% | 93.9% | 78.4% | 67.7% | 46.7% | 49.2% | 49.7% | 89.6%
CCN(CC)CCOC(=O)Nc1c(C(C)C)cccc1C(C)C | 103% | 117% | 102% | 118% | 101% | 101% | 114% | 105%
COC1OC(CO)C(OC)C(O)C1O (stereo not drawn) | 112% | 104% | 109% | 93.6% | 98.9% | 106% | 107% | 99.6%
CSc1nsc(N)n1 | 98.8% | 100% | 102% | 92.9% | 95.8% | 104% | 106% | 101%
COc1cccc(N=CNc2cccc(OC)c2)c1 | 92% | 101% | 102% | 98.5% | 92.2% | 92.2% | 98.9% | 87.8%
C=C(OC(C)=O)c1ccccc1 | 89.5% | 107% | 107% | 97.4% | 97.1% | 98% | 110% | 102%
CC1(C)CCC(C)(C)NC(=S)N1 | 98.5% | 105% | 111% | 111% | 103% | 98.9% | 109% | 99.1%

SMILES | growth (T-47D breast) | growth (BT-549 breast) | growth (MDA-MB-435 melanoma) | growth (SW-620 colon) | growth (MCF7 breast) | growth (HCT-116 colon) | growth (HCC-2998 colon) | growth (KM12 colon)
CC(=O)N(C)N=Nc1ccc(C)cc1 | 102% | 90.1% | 103% | 98.6% | 106% | 101% | 91.5% | 118%
Nc1ccc2c(c1)Cc1cc(N)c(N)cc1-2 | 84.4% | 104% | 104% | 100% | 73.3% | 95.8% | 110% | 94.3%
NC(CCl)=NCC12CC3CC(CC(C3)C1)C2 | 15.7% | 1.18% (active) | -3.63% (active) | 3.96% (active) | -29.1% (active) | -69.2% (active) | -17.9% (active) | -31.6% (active)
CCCCN(C=S)CCCC | 81% | 97.4% | 105% | 96.4% | 87.6% | 98.9% | 102% | 102%
O=c1nc(Nc2cccc(Cl)c2)oc2cc(Cl)oc(=O)c12 | 61.6% | 91.2% | 85.8% | 74.1% | 53.8% | 55.1% | 96.2% | 81.7%
N=C(N)c1nn(C2OC(CO)C(O)C2O)c2nc[nH]c(=O)c12 (stereo not drawn) | -14.6% (active) | -14.8% (active) | -49.5% (active) | -4.15% (active) | 4.19% (active) | -80.3% (active) | -22.8% (active) | -49.4% (active)
CC(O)C(F)(F)C(F)(F)C(F)(F)F (stereo not drawn) | 110% | 107% | 110% | 101% | 101% | 100% | 111% | 114%
COc1cc(C(=O)O)c(O)c(C(C)(C)C)c1 | 103% | 105% | 104% | 106% | 97.4% | 101% | 96.7% | 104%
NC(=S)N/N=C/c1ccc(OC(=O)COc2ccccc2)cn1 | 41.5% | 40.9% | 60.2% | 49% | 22.9% | 39.3% | 31% | 62.4%
C=COC(=O)CCOCC(CC)CCCC (stereo not drawn) | 95.9% | 93.6% | 99.2% | 105% | 96.3% | 101% | 105% | 99.9%
Cc1c(Cl)cccc1N=C=S | 107% | 87.9% | 106% | 114% | 97.5% | 95.2% | 92.9% | 108%
ClCc1cccc2c(CCl)cccc12 | 4.84% (active) | -74% (active) | 84.3% | 70.8% | 24.4% | -86.3% (active) | 55.8% | 13.7%
CC(=O)CSc1ncnc2nc[nH]c12 | 82% | 102% | 89.7% | 96% | 74.7% | 88.7% | 97.5% | 123%
COC1OC(C(COC(C)=O)OC(C)=O)C(OC(C)=O)C(OC(C)=O)C1OC(C)=O (stereo not drawn) | 103% | 106% | 114% | 104% | 96% | 106% | 115% | 117%
CC(=O)Nc1ccc(O)c(C)c1 | 95.9% | 112% | 108% | 106% | 99.9% | 99.1% | 106% | 106%
CC(=O)NNC(=S)/N=C\C(C(=O)c1ccccc1)=C(/O)c1ccccc1 | 87.8% | 92.7% | 109% | 110% | 93.6% | 96.5% | 102% | 99.4%
Cc1ccc(C)c2c1CCC2=O | 103% | 97.6% | 93.3% | 93.5% | 94.7% | 93.1% | 96.7% | 100%
O=CNCCc1ccccc1 | 101% | 96.5% | 102% | 113% | 95.3% | 102% | 122% | 131%

Source: PubChem BioAssay (NCI)
